Compound activity from PubChem BioAssay.
TNF necrop inh: TNF-alpha cell death inhibition in Jurkat FADD-/- cells. Jurkat FADD-/- TNF necroptosis rescue, ATP luminescence, 24 h; 0 = TNF only, 100 = no-TNF cells. AID 463075. 220,000 tested, 0.068% active. activation (protection from cell death), % at 10 µM;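 active means activation, meaning protection from cell death, of at least 50% relative to plate controls; inactive means activation below 50%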;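 further: necroptosis triggered by 40 ng/mL TNF-alpha added together with compound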
Mcl-1 Bim block: human Bim-Mcl-1 interaction inhibition; Q07820; Bead-based flow cytometry, Bim peptide-Mcl-1 binding; inhibition, % at 10 µM; 190,000 tested, 0.1% active; AID 1009; in the data active means inhibition above about 40%
Target sequence (Q07820 whole entry, looked up): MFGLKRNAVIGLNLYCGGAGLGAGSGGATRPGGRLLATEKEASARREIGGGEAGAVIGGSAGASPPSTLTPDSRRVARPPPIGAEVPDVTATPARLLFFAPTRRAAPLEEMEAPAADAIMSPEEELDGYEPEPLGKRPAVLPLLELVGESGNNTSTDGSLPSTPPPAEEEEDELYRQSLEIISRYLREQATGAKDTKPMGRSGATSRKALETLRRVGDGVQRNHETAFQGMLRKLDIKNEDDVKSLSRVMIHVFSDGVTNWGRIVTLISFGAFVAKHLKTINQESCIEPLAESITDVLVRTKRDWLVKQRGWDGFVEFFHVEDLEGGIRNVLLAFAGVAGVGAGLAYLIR
L929 necroptosis: L929 zVAD cell death inhibition; L929 zVAD necroptosis rescue, ATP luminescence, 24 h; with zVAD 60 µM; viability rescue, % at 10 µM; 220,000 tested, 0.38% active; AID 1377;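 active means activation, scaled between plate controls, above about 75%, limit read from the data; inactive means activation under that limit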
MCL1-BIM inh: inhibitors of human MCL1 binding to BIM-BH3 peptide. Q07820. GST-MCL1 / FITC-Bim-BH3 fluorescence polarization. inhibition, % at 10.9 µM. AID 2057. 320,000 tested, 0.68% active;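 active means inhibition above the mean inhibition of all tested compounds plus 3 SD, set per campaign, cut at about 40% in these data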;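 further: higher means more loss of mP so more displacement of Bim peptide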
Mcl1-Bid inh: Mcl-1/Bid interaction inhibition. Q07820. inhibition, % at 21.7 µM. TR-FRET Mcl-1/Bid-Dy647 peptide binding, 1536-well. 220,000 tested, 0.97% active;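 active means compounds that cut the binding signal by more than half at the single screening dose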;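 further: His-tagged Mcl-1 with europium anti-His antibody binding Bid BH3 peptide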
Mcl1-Noxa inh: disrupts binding of human Mcl-1 to Noxa peptide. inhibition, % at 21.7 µM. TR-FRET Mcl-1/Noxa peptide binding, 2 h. 220,000 tested, 1.5% active. Q07820;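 active means compounds that cut the protein-peptide binding signal by more than 50% relative to plate controls in a single-dose test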;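 further: His-tagged Mcl-1 with rhodamine Noxa BH3 peptide and terbium anti-His antibody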
BCLXL inh confirm: counter-screen for MCL1 inhibitors: confirmation of human Bcl-xL inhibitors | 1,700 tested, 54% active | GST-Bcl-xL / FITC-Bim BH3 peptide FP binding | AID 2166 | shares compounds with MCL1-BIM inh | inhibition, % at 10.9 µM;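 active means inhibition above a cutoff equal to the mean inhibition of all tested compounds plus 3 SD, cut at about 30% in these data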
MCL1 inh confirm: MCL1-BIM-BH3 interaction inhibition, confirmation; shares compounds with MCL1-BIM inh; GST-MCL1 / FITC-Bim-BH3 fluorescence polarization; AID 2168; 1,700 tested, 61% active; inhibition, % at 10.9 µM;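 active means inhibition above the average of all tested compounds plus 3 SD, cut at about 40% in these data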
Each line names hits and unclear results; the compound was inactive in the other large screens (follow-up assays come after a bar, where shown). A selection: hits, their analogues and other compounds. The true share with any hit is near 2.4%.

C[C@]12CC(=O)CC1CCC1C2CC[C@@]2(C)C1CC[C@@H]2O (some centres undefined)	none (no result: TNF necrop inh, Mcl-1 Bim block, L929 necroptosis, Mcl1-Bid inh, Mcl1-Noxa inh)
O=c1[nH]c(=S)[nH]c(O)c1/C=C1/C=c2ccccc2=N1	MCL1-BIM inh 92 (no result: TNF necrop inh, Mcl-1 Bim block, L929 necroptosis, Mcl1-Bid inh, Mcl1-Noxa inh) | BCLXL inh confirm 135 | MCL1 inh confirm 170
Nc1nonc1C(=O)N/N=C/c1ccc([N+](=O)[O-])o1	none
COC(=O)C1=C(c2ccc(OC(F)(F)F)cc2)C[C@@H]2CC[C@H]1N2C(=O)NCCOc1ccc(OC)cc1	none (no result: TNF necrop inh, Mcl-1 Bim block, L929 necroptosis, Mcl1-Bid inh, Mcl1-Noxa inh)
Cc1cccc2c1=NC(=O)/C(=C/c1c(O)[nH]c(=O)[nH]c1=O)C=2	none
CC(C)(C#CC(=O)O)OOC(c1ccccc1)(c1ccccc1)c1ccccc1	none (no result: TNF necrop inh, Mcl-1 Bim block, L929 necroptosis, Mcl1-Bid inh, Mcl1-Noxa inh)
